Experimental data from PubChem BioAssay (Tox21).
A number with no mark means an inactive call. The call rests on the fitted dose curve; in most records, active means well fitted inhibition curve with a large enough effect in the repeat runs (not every such curve was filed as active); inconclusive means weak or mixed curves; inactive means flat fitted curve, though single readings scatter.

These compounds were tested against Thyrotropin-releasing hormone receptor (Homo sapiens) (UniProt P34981) (assay: qHTS assay to identify small molecule antagonists of the thyrotropin-releasing hormone receptor (TRHR) signaling pathway (AID 1346877)). Details: TRHR-HEK293, TRH-induced calcium fluorescence, antagonist mode; series mostly up to 51.3 µM; activity, negative = inhibition: at the top concentration.
Chain of Thyrotropin-releasing hormone receptor (Homo sapiens) (P34981 whole entry, looked up): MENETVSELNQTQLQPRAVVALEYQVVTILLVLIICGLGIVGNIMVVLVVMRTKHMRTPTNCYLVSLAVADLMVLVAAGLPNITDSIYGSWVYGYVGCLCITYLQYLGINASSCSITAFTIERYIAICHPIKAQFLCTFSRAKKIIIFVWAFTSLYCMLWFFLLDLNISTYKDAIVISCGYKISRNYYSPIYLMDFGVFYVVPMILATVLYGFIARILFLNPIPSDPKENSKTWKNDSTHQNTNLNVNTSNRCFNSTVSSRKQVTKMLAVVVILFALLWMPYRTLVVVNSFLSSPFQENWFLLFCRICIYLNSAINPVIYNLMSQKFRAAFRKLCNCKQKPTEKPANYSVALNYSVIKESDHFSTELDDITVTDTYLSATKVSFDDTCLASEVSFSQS
Source text: National Center for Advancing Translational Sciences [NCATS]
NIH Chemical Genomics Center [NCGC]
U.S. Environmental Protection Agency [EPA]
National Institutes of Environmental Health Sciences [NIEHS]
National Toxicology Program [NTP]
U.S. Food and Drug Administration [FDA]
Thyrotropin-releasing hormone (TRH) receptor (TRHR) is a G-protein-coupled receptor which binds the tripeptide thyrotropin releasing hormone. TRHR is found in the brain and, when bound by TRH, acts (through phospholipase C) to increase intracellular inositol trisphosphate. It plays a crucial role in the anterior pituitary where it controls the synthesis and secretion of thyroid stimulating hormone and prolactin. The TRHR-Hek293 assay is a cell-based assay, and it has the potential to screen G protein-coupled receptors. A compound/drug can either activate (agonist) or suppress (antagonist) GPCRs that can be monitored by levels of intracellular calcium. In this assay, the Tox21 10K compound library was screened to identify potential TRHR antagonists.
Tox21 Assay Protocol Summary:
The TRHR-Hek293 cells were dispensed at 1500cells/4uL/well in 1536-well black-clear bottom plates using a Multidrop dispenser. After the assay plates were incubated at a 37 C/5% CO2 incubator for 18 hours, 4 uL of Dye-Loading Solution was added to each well. The plates were incubated at 37 C for 2 hours. For agonist mode, 23 nL of compounds dissolved in DMSO, positive controls or DMSO only was transferred to the assay plate by a pin tool. The fluorescence intensity in the plates was measured using FDSS 7000EX kinetic plate reader for 3 min at 1 sec intervals. For antagonist mode, 23 nL of compounds dissolved in DMSO, positive controls or DMSO only was transferred to the assay plate by a pin tool. After 5 min incubation at room temperature, 1 uL of TRH was added on the top of the cell/compound mixtures to achieve a final agonist concentration of 1 nM. The fluorescence intensity in the plates was measured using FDSS 7000EX kinetic plate reader for 3 min at 1 sec intervals. Each test compound was measured at 15 concentrations and in triplicates.
On the % scale 0 is the no-effect control and ±100 the full control effect.

Row | Compound | activity, negative = inhibition
1 | CCCCOC(=O)C(C)O (stereo not given) | -3.01%
2 | CC(C)COC(=O)c1ccccc1 | 2.16%
3 | O=C1CCCCO1 | 1.55%
4 | C=CCSSCCC | -0.159%
5 | Cc1c(C(=O)c2c[nH]n(C)c2=O)ccc(S(C)(=O)=O)c1C1=NOCC1 | -8.43% [at 23.6 µM]
6 | CSc1cnccn1 | -0.274%
7 | CCC(C(=O)OCCN1CCOC(c2ccccc2)C1C)c1ccccc1 (stereo not given) | -13.5% [at 23.6 µM]
8 | CC(=O)O[C@@H]1CC2CCC1(C)C2(C)C (stereo not given in full) | 3.89%
9 | Cc1cccc(Cl)c1 | 3.59%
10 | CC1c2ccccc2CN1NC(=O)c1ccc(Cl)c(S(N)(=O)=O)c1 (stereo not given) | -1.31% [at 23.6 µM]
11 | Nc1nnnn1-c1ccccc1 | -11.3% [at 23.6 µM]
12 | CC1=C(O)C(=O)C(C)O1 (stereo not given) | -0.783%
13 | CC(=O)OC(C)=O | 3.94%
14 | C/C(CC(C)C)=N\O | 1.33%
15 | CO[C@@]1(NC(=O)Cc2cccs2)C(=O)N2C(C(=O)O)=C(COC(N)=O)CS[C@@H]21 | 4.74% [at 23.6 µM]
16 | CC12CCC(C1)C(C)(C)C2O (stereo not given) | -0.758%
17 | Cc1ccc(C)c([N+](=O)[O-])c1 | -0.376%
18 | NCCOCCN | 3.59%
19 | O=C(O)CONC(=O)c1ccccc1 | -0.615%
20 | C#CCN[C@@H]1CCc2ccccc21 | -2.89% [at 23.6 µM]

Row | Compound | activity, negative = inhibition
21 | O=C(CCCl)NCCc1ccccc1 | -0.574% [at 23.6 µM]
22 | [O-][n+]1cccc(/C(Cl)=N/OC[C@@H](O)CN2CCCCC2)c1 | -2.59% [at 23.6 µM]
23 | CCCc1ccc(O)cc1 | 0.8%
24 | COS(=O)(=O)O | -3.86%
25 | CCC(=O)CC | -2.61%
26 | CCOc1cccc(N)c1 | 1.04%
27 | CCOC(CN1CCN(CC(C)C(=O)c2ccccc2)CC1)c1ccccc1 (stereo not given) | -3.1% [at 10.5 µM]
28 | CC(=O)CC(=O)OC(C)(C)C | -1.39%
29 | C[C@H]1[C@@H](c2ccccc2)NC(=O)N1C | 2.37%
30 | CN(C)CC/C=C1/c2ccccc2COc2ccc(CC(=O)O)cc21 | 0.198% [at 23.6 µM]
31 | COC(=O)c1ccccc1C(=O)O | 0.592%
32 | Fc1ccccc1 | -1.9%
33 | CC(C)C1OCCN1CCOC(=O)NCCCCCCNC(=O)OCCN1CCOC1C(C)C (stereo not given) | 2.46%
34 | C=Cc1ccc(C(C)(C)C)cc1 | -2.59%
35 | COP(=O)(O)OP(=O)(O)OC | -0.665%
36 | O=C[O][Al]([O]C=O)[O]C=O | 4.9%
37 | CCCCOCC(C)O (stereo not given) | -3.6%
38 | OCCN1CCOCC1 | -2.36%
39 | CCN1CCCC1CN (stereo not given) | 4.88% [at 23.6 µM]
40 | N#CCC(=O)NN | -2.67% [at 23.6 µM]
